# High-throughput results: PubChem BioAssay, National Center for Advancing Translational Sciences (NCATS)
# PI5P4Ka inh = qHTS for Inhibitors of phosphatidylinositol 5-phosphate 4-kinase (PI5P4K); Phosphatidylinositol 5-phosphate 4-kinase type-2 alpha (Homo sapiens), P48426; PI5P4Kalpha enzyme, ADP-Glo luminescence, 60 min; hits give low values; max response, %; actives 1.2% (n = 330,000); AID 652105, 2013; active = max response of -50% or lower; inconclusive = between -30% and -50%; inactive = -30% or higher; note: value at the top dose of about 77 µM
#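 Quantitative HTS of the MLSMR library against PI5P4Kalpha with substrate. ATP added last at 5 microM final; room temperature, 60 minutes. Remaining ATP depleted, ADP converted and read as luminescence.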
# PLK1 PBD inh = qHTS for Inhibitors of PLK1-PDB (polo-like kinase 1 - polo-box domain): Primary Screen; Serine/threonine-protein kinase PLK1 (Homo sapiens), P53350; Plk1 PBD binding of FITC phosphopeptide, fluorescence polarization; Potency, µM, inactives show max response, negative = inhibition, actives largely listed as inhibitors; actives 2.8% (n = 360,000); AID 720504, 2013; note: potency is the fitted concentration of half-maximal effect; series mostly up to about 57 µM; nearly all actives have a fitted effect of over 65% in size
# WRN inhibitor = qHTS for Inhibitors of WRN Helicase; AID 651768, 2012; WRN helicase unwinding, fluorescent forked duplex, kinetic; Potency, µM (series often up to 114 µM), without a hit: top-dose activity change, negative = inhibition, hits mostly inhibitors; Bifunctional 3'-5' exonuclease/ATP-dependent helicase WRN (Homo sapiens), Q14191; actives 0.46% (n = 360,000); note: potency is the fitted concentration of half-maximal effect; nearly all actives have a fitted effect of over 55% in size
#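 WRN at 20 nM final was preincubated with compound for 15 min at room temperature; reaction started with 100 nM forked duplex oligonucleotide carrying fluorophore and quencher plus 2 mM ATP (final). Unwinding followed kinetically by red fluorescence (ex 525/em 598 nm).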
# USP1-UAF1 inh = Inhibitors of USP1/UAF1: Primary Screen; actives 0.23% (n = 390,000); Ubiquitin carboxyl-terminal hydrolase 1 (Homo sapiens), O94782; recombinant USP1/UAF1, Ub-Rhodamine cleavage fluorescence; Potency, µM (titrated, usually from 57.1 µM), inactives show top-dose activity change, negative = inhibition, usual class: inhibitors; note: potency is the fitted concentration of half-maximal effect; nearly all actives have a fitted effect of over 60% in size
# Target sequence (O94782 whole entry, looked up): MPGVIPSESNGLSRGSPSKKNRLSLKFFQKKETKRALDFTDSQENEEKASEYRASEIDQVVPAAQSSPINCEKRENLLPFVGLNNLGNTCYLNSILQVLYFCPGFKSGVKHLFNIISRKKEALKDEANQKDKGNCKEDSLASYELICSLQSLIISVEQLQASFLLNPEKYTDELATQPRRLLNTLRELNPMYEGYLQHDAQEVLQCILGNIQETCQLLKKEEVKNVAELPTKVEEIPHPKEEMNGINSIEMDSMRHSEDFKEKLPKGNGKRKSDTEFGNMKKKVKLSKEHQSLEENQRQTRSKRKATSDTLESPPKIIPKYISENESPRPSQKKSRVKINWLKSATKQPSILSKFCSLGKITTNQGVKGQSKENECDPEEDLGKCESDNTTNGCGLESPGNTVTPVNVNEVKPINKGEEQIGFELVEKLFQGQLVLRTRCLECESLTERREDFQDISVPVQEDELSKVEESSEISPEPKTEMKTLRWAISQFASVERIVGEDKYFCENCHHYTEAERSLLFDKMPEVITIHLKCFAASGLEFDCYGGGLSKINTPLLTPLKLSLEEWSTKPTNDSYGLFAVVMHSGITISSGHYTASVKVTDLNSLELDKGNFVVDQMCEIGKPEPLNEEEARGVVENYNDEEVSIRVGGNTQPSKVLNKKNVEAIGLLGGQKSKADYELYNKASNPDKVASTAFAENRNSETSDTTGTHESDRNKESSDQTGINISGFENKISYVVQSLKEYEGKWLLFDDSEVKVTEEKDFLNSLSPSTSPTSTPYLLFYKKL
#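 Step one: compound is pinned into 1nM USP1/UAF1 in HEPES pH 7.8 buffer with TCEP. Step two: 15 min room-temperature incubation. Step three: Ub-Rho (150nM final) starts cleavage, tracked by fluorescence over six one-minute reads.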
# USP2a block = qHTS Assay for Inhibitors of Ubiquitin-specific Protease USP2a Using CHOP2 as the Reporter | Ubiquitin carboxyl-terminal hydrolase 2 (Homo sapiens), O75604 | USP2 core, Ub-CHOP2 coupled fluorogenic reporter, 485/531 | AID 463254, 2010 | actives 0.01% (n = 330,000) | Potency, µM (series often up to 38.3 µM), without a hit: at the highest dose activity change, negative = inhibition, most hits filed as inhibitors;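 note: potency is the fitted concentration of half-maximal effect; plate controls were DMSO wells for no effect and full inhibition by NEM control for full effect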
#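 Deubiquitinase activity read as fluorescence (485/531 nm) after Ub-CHOP2 cleavage activates the enterokinase reporter on its substrate; USP2 core 10nM, Ub-CHOP2 and substrate 25nM each, 30min compound preincubation then 60min RT; data normalized to NEM, curves fitted.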
# * hit, by the source's call; ? = inconclusive; · = no result shown; [ ] = remark or other dose. Shown are actives, neighbours in structure and some others; about 3.3% of the full set was active somewhere. Unless noted, calls come from the whole dose curve; as a rule, active = well fitted curve in the direction sought with a large enough effect; inconclusive = small, poorly fitted or top-dose-only effect, or another doubt; inactive = no such curve, though single readings can be large; an effect the other way counts as inactive or inconclusive. Unless noted, % is set by controls: 0 for no effect and ±100 for the full control effect.
SMILES,PI5P4Ka inh,PLK1 PBD inh,WRN inhibitor,USP1-UAF1 inh,USP2a block
CC1C=CCC2C(=O)N(c3ccc(Cl)cc3O)C(=O)C12 (stereo not given),-24,11µM*,-32%,-15%,1%
CCC1(C)Cc2c(C#N)c(N)n(-c3ccccc3)c(=O)c2CO1 (stereo not given),·,4%,1%,-14%,1%
O=C(O)c1cnc(-c2ccccc2)nc1Sc1cccc(Cl)c1,189,30µM*,-26%,-23%,3%
Cc1ccc(NC(=O)C2CCCN(C(=O)c3ccc(Cl)cc3)C2)cc1C (stereo not given),-1,11%,-3%,-26%,-11%
COc1cccc(NC(=O)c2ccc3c(O)c(S(=O)(=O)c4ccccc4)c(=O)[nH]c3c2)c1,?,24µM*,-6%,-25%,2%
COc1ccc2oc(-c3cccc(NC(=O)c4ccc(C#N)cc4F)c3)nc2c1,·,·,·,-31%,·
CC(=O)N1C(=O)/C(=C2\SC(=S)N(NS(=O)(=O)c3ccc(C)cc3)C2=O)c2ccccc21,-1,17µM*,-14%,?,1%
O=C(NCCc1csc2nc(-c3cccc(F)c3)nn12)c1ccc(Br)o1,·,·,·,-11%,·
C=CCN1CCN(C(c2cc(OC)ccc2OC)c2nnnn2CC2CCCO2)CC1 (stereo not given),0,30µM*,6%,-19%,-1%
COc1ccc(C(O)c2nc3ccccc3n2C(C)C)cc1 (stereo not given),-1,24µM*,1%,-20%,-1%
O=C(NCCc1ccccc1)c1sc2ncccc2c1-n1cccc1,·,·,·,-27%,·
Oc1ccc(/C=N/N(Cc2ccccc2)c2ccccc2)c(O)c1O,-76*,?,?,-22%,-3%
N#CC(C#N)=C1C=C2C=C(N3CCOCC3)CCC2CC1 (stereo not given),2,52%,-11%,4µM*,?
Oc1ccc(Br)cc1CNc1ccccn1,-21,17µM*,-3%,-23%,1%
COc1cc2c(cc1[N+](=O)[O-])-c1ccc([N+](=O)[O-])cc1C2=NNC(N)=S,-59*,9.5µM*,-26%,-31%,·
CCc1nnc(NC(=O)CSc2nc(-c3ccc(OC)cc3)ns2)s1,-2,-4%,4%,-20%,1%
O=c1cc(-c2ccc(O)cc2)oc2c(C3O[C@H](CO)[C@@H](O)[C@H](O)[C@H]3O)c(O)cc(O)c12 (stereo not given in full),-73*,-6%,-11%,-25%,0%
Cc1cc(SC#N)cc(C)c1NC(=O)CCl,8,?,-13%,-23%,5%
COC(=O)CSc1nnc(COc2ccc3ccccc3c2)o1,3,-17%,3%,-18%,2%
O=C(CN1C(=O)c2cccc3cccc1c23)Nc1cccnc1,-7,30µM*,-1%,-15%,1%
Cc1cccc(C)c1Nc1nnc(SCC(=O)c2ccc(Br)s2)s1,-20,24µM*,-12%,-17%,-3%
Cn1cc(/C=C/c2cc[n+](C)cc2)c2cc(Cl)ccc21,-14,40%,-3%[57.1 µM],-18%,?
CCn1c(C)c(P(=O)(N2CCOCC2)N2CCOCC2)c2ccccc21,-6,3%,8%,-18%,4%
COc1cc2ccccc2cc1C(=O)NC(=S)Nc1cccc(C(=O)O)c1,-6,?,?,-25%,2%
O=C(CCl)N1N=C(c2cccs2)CC1c1ccco1 (stereo not given),-7,-18%,-2%,-3%,-1%
SMILES,PI5P4Ka inh,PLK1 PBD inh,WRN inhibitor,USP1-UAF1 inh,USP2a block
O=C(O)CSc1ncnc2scc(-c3ccc(Br)cc3)c12,-66*,7%,-2%,-9%,11%
COc1ccc([C@H]2CC(=O)C=C(c3cccc(C(F)(F)F)c3)C2)cc1,4,27µM*,-3%,1%,2%
CC(C)(C)c1nnc(NS(=O)(=O)c2cc(Cl)ccc2Cl)s1,-1,?,-2%,-7%,2%
CCOC(=O)N1CCN(C(=O)CSc2nnc(C3COc4ccccc4O3)o2)CC1 (stereo not given),-1,-29%,3%,-11%,2%
COc1ccc(C(=O)Nc2cccc(NC(=O)c3cccs3)c2)cc1OC,4,-8%,2%,-14%,0%
CCC(C)NC(=O)c1ccccc1NC(=O)CN1C(=O)c2cccc3cccc1c23 (stereo not given),·,·,·,-8%,·
C/C(=N\NC(=O)c1cccc(N/N=C(\C)c2ccncc2)c1)c1ccncc1,-11,27µM*,-4%,-21%,-1%
CCCCCCCC/C=C\CCCCCCCC(=O)NCCc1ccc(O)c(O)c1,0,24µM*,-17%,-23%,?
O=S(=O)(/N=S1/CC=CCN1S(=O)(=O)c1ccccc1)c1ccccc1 (stereo not given),?,1.5µM*,45µM*,-7%,2%
Cc1cccc(N2CCN(C(=O)c3cc4c(=O)[nH]c5ccc(C)cc5c4s3)CC2C)c1 (stereo not given),·,·,·,6%,·
COc1ccc(C(=O)N2C(=S)NC(=O)/C2=C\c2ccc(C)cc2)cc1,-29,-19%,50µM*,-26%,-4%
CC(C(=O)C12CC3CC(CC(C3)C1)C2)N1CCOCC1 (stereo not given),-11,21µM*,-22%,-25%,-2%
CS(=O)(=O)c1ncc(Cl)c(C(=O)Nc2ccc(OC(F)F)cc2)n1,0,24µM*,-8%[57.1 µM],-12%,0%
O=C(COc1cccc2ccccc12)N/N=C/c1ccccc1OCc1ccc(C(=O)O)cc1,-2,27µM*,-8%[11.6 µM],?,1%
CCn1ncc(Br)c1C(=O)Nc1ccccc1OC,1,21µM*,2%,-3%,2%
Cc1cccc(N2CCN(S(=O)(=O)c3ccc4c(c3)NC(=O)C(C)S4)CC2)c1C (stereo not given),10,-10%,-10%,-11%,-1%
O=C(O)c1c(C(=O)O)c(-c2ccc(Cl)c(Cl)c2)n2c1CSC2,-29,11µM*,-17%[11.6 µM],-27%,2%
N#Cc1cc2c(nc1SCc1ccc(Cl)cc1)CCCC2,·,-9%,-4%,-17%,2%
Nc1ccc2nc(-c3ccc(Cl)cc3)[nH]c2c1,?,0%,-7%[57.1 µM],?,-4%
CN(CCc1ccccn1)C(=S)NC(=O)c1ccco1,-9,27µM*,4%,-23%,0%
NC(=S)Nc1cccc(-c2n[nH]c(=S)o2)c1,-25,-24%,-10%,-7%,0%
Cc1nc(N2CCCCC2)sc1C(=O)c1ccc(SCCO)c([N+](=O)[O-])c1,-68*,8.4µM*,-32%,-9%,-8%
O=C(CN(Cc1ccco1)C(=O)CNS(=O)(=O)c1ccc(F)cc1)NCc1ccc(F)cc1,3,-4%,-1%,2%,1%
CN(C(=O)CSc1nc2ccc(NC(=O)COc3ccc(F)cc3)cc2s1)c1ccccc1,·,·,·,-26%,·
